Assay results reported in PubChem BioAssay (Tox21).
Values joined by “and” are separate entries in the source; they are usually repeats but may differ in a detail not shown here. Equal values may be shown once. Inconclusive results are not listed. Unmarked numbers belong to inactive results. Active and inactive are the calls of the source. Calls come from the whole dose curve; as a rule, active = well fitted inhibition curve with a large enough effect in the signal ratio in the repeat runs (not every such curve was filed as active); inconclusive = weak or mixed curves, or effect the other way; inactive = no such curve, though single readings can be large or run the other way; the % refers to the signal ratio.

Molecular target: Androgen receptor (Homo sapiens) (UniProt P10275)
Sequence (P10275 whole entry, looked up): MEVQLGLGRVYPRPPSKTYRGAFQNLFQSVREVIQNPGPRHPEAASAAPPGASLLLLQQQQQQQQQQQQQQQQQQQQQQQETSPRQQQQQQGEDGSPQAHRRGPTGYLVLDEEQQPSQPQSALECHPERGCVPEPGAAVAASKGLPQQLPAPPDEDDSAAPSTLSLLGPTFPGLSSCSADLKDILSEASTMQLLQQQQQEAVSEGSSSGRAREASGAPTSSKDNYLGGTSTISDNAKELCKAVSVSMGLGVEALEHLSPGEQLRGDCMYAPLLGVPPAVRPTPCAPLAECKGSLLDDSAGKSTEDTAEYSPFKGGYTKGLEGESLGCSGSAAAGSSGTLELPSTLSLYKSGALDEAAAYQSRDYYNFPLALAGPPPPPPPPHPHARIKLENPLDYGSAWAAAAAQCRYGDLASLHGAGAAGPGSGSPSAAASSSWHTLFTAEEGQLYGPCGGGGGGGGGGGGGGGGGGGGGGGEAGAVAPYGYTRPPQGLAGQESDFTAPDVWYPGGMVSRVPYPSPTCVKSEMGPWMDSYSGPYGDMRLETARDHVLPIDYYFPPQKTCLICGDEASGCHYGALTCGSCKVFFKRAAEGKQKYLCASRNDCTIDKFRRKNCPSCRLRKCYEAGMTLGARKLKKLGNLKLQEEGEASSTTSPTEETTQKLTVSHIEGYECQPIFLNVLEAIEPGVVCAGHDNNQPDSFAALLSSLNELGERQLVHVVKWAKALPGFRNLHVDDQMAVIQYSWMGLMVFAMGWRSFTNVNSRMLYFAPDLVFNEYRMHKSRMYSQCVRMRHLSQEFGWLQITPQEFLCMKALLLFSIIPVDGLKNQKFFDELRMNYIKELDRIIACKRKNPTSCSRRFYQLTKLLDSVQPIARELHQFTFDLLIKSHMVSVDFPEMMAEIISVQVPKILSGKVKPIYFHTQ
Assay: qHTS assay to identify small molecule antagonists of the androgen receptor (AR) signaling pathway (AID 743035)
Details: HEK293 AR-UAS-bla, R1881-stimulated, beta-lactamase FRET, 16 h; series mostly up to 58.5 µM; activity change, negative = inhibition: at the top concentration
From the text: National Center for Advancing Translational Sciences [NCATS]
NIH Chemical Genomics Center [NCGC]
U.S. Environmental Protection Agency [EPA]
National Institutes of Environmental Health Sciences [NIEHS]
National Toxicology Program [NTP]
U.S. Food and Drug Administration [FDA]
Androgen receptor (AR), a nuclear hormone receptor, plays a critical role in AR-dependent prostate cancer and other androgen related diseases. Endocrine disrupting chemicals (EDCs) and their interactions with steroid hormone receptors like AR may cause disruption of normal endocrine function as well as interfere with metabolic homeostasis, reproduction, developmental and behavioral functions. To identify the compounds that inhibit AR signaling, GeneBLAzer AR-UAS-bla-GripTite cell line (Invitrogen, Carlsbad, CA, USA) containing a beta-lactamase reporter gene under control of an Upstream Activator Sequence (UAS) stably integrated into HEK293 cells was used to screen the Tox21 10K compound library.
Tox21 Assay Protocol Summary:
AR-bla cells were dispensed at 2,000 cells/5 uL of assay medium per well into black wall/clear-bottom 1536-well plates using a Multidrop Combi (ThermoFisher Scientific, Waltham, MA) dispenser. After the assay plates were incubated at a 37C and 5% CO2 for 4 hr, 23 nL of compounds dissolved in DMSO, positive controls or DMSO only was transferred to the assay plate by a Pintool station (Kalypsys, San Diego, CA), followed by addition of 1 uL of agonist (R1881) in culture medium using a Bioraptr Flying Reagent Dispenser (FRD) workstation (Beckman Coulter, Indianapolis, IN, USA). The plates were incubated at a 37C and 5% CO2 for 16 h. After 1 uL of LiveBLAzerTM B/G FRET substrate was added using a Bioraptr FRD, the plates were incubated at room temperature for 2 h and fluorescence intensity was measured by an Envision plate reader (PerkinElmer, Shelton, CT).
% is set by controls: 0 for no effect and ±100 for the full control effect; potency is the fitted concentration of half-maximal effect.

Row | Compound | activity change, negative = inhibition | Potency
1 | COP(=S)(OC)SCn1nnc2ccccc2c1=O | -14.8% | 
2 | O=C(O)c1nn(Cc2ccc(Cl)cc2Cl)c2ccccc12 | -22.1% | 
3 | COP(=S)(OC)Oc1ccc(S(=O)(=O)N(C)C)cc1 | -10.4% | 
4 | O=[N+]([O-])/N=C1\NCCN1Cc1ccc(Cl)nc1 |  | inactive
5 | N#Cc1nn(-c2c(Cl)cc(C(F)(F)F)cc2Cl)c(N)c1S(=O)C(F)(F)F (stereo not drawn) |  | 23.9 µM (active)
6 | CCOP(=S)(OCC)OP(=S)(OCC)OCC |  | inactive
7 | CCC(=O)Nc1ccc(Cl)c(Cl)c1 |  | 22.3 µM (active) and 24.5 µM (active)
8 | Clc1cccc(C(Cl)(Cl)Cl)n1 |  | inactive
9 | CC(C)(c1ccc(OCC2CO2)cc1)c1ccc(OCC2CO2)cc1 (stereo not drawn) |  | inactive
10 | C=CC(=O)OCC(CC)(COC(=O)C=C)COC(=O)C=C |  | 4.48 µM (active)
11 | O=[N+]([O-])c1ccc(Cl)c([N+](=O)[O-])c1 |  | 9.92 µM (active) and 19.5 µM (active)
12 | CC(C)=CC1C(C(=O)OCN2C(=O)C3=C(CCCC3)C2=O)C1(C)C (stereo not drawn) |  | 43.6 µM (active)
13 | CCC1(c2ccc(N)cc2)CCC(=O)NC1=O (stereo not drawn) |  | inactive
14 | Oc1ccc(Cl)cc1Cc1ccccc1 |  | 19.5 µM (active)
15 | C=CC(Cl)CCl (stereo not drawn) | 7.62% [at 78.9 µM] | 
16 | O=C1CCCO1 |  | inactive
17 | S=c1[nH]c2ccccc2[nH]1 |  | inactive
18 | COP(=S)(OC)Oc1ccc(Sc2ccc(OP(=S)(OC)OC)cc2)cc1 |  | 54.9 µM (active)
